# PubChem BioAssay (NCATS)
# “And” between values parts separate entries of the source, which are not always exact repeats. Equal values may be shown once. Inconclusive results are not listed. Unmarked numbers belong to inactive results. The source made the active and inactive calls. Calls come from the whole dose curve; as a rule, active = well fitted curve in the direction sought with a large enough effect; inconclusive = small, poorly fitted or top-dose-only effect, or another doubt; inactive = no such curve, though single readings can be large; an effect the other way counts as inactive or inconclusive.
# Key:
# [1] = molecular target: Cellular tumor antigen p53 (Homo sapiens) (UniProt P04637); assay: Primary qHTS for small molecule compounds that upregulate eGFP-tagged delta133p53alpha (in N-terminal) cells. (AID 2060322); details: NCI-H358 eGFP-delta133p53alpha fluorescence, 24 h; activation: hits give high values; note: nearly all actives have a fitted effect of over 75% in size; note: potency is the fitted concentration of half-maximal effect;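 for activation: series mostly up to about 56 µM; 0% = DMSO vehicle and 100% = reference activator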
# Sequence of Cellular tumor antigen p53 (Homo sapiens) (P04637 whole entry, looked up): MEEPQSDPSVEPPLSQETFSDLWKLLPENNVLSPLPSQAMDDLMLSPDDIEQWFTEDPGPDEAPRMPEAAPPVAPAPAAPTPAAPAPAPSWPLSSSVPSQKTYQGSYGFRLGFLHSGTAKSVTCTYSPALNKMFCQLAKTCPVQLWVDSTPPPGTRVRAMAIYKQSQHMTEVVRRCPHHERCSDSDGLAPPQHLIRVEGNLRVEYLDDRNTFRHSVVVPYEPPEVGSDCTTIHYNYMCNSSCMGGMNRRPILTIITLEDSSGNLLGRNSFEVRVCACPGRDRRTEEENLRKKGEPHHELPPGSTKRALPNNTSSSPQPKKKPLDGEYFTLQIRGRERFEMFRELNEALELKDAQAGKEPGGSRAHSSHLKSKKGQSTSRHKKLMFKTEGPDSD
# Outline: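 NCI-H358 cells pre-induced 24 h with 10 ng/ml doxycycline to express N-terminal eGFP-delta133p53alpha, then dosed 24 h at 37C without doxycycline; fixed, Hoechst-stained, GFP intensity by laser scanning cytometry, normalized to DMSO (0%) and 57.5 uM 5-azacytidine (100%).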
# [2] = molecular target: Aldehyde dehydrogenase, mitochondrial (Homo sapiens) (UniProt P05091); assay: qHTS for Inhibitors of the Aldehyde Dehydrogenase Family (ALDH2) Primary screen (AID 2061308);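 note: plate controls were vehicle for no effect and reference inhibitor for full effect; nearly all actives have a fitted effect of over 55% in size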
# [3] = BET inhibitor-based combinations targeting novel dependencies in MECOM-rearranged (r) AML: SET-2 cell line (AID 2202231); details: SET-2 AML cells viability, CellTiter-Glo luminescence, 48 h; viability: hits give low values, concentration not given here; note: nearly all actives have a fitted effect of over 35% in size; note: potency is the fitted concentration of half-maximal effect;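 for viability: plate controls were DMSO treated cells for no effect and wells without cells for full effect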
# Outline: (§1)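 Cells were plated at 500 per well and exposed to an 11-point dose series of each drug for 48 hr. Viability was measured by CellTiter-Glo luminescence, normalized to DMSO and empty-well controls, and summarized as AUC and per-cell-line Z-AUC.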
# [4] = BET inhibitor-based combinations targeting novel dependencies in MECOM-rearranged (r) AML: MV-4-11 cell line (AID 2202233); note: potency is the fitted concentration of half-maximal effect; nearly all actives have a fitted effect of over 45% in size
# Outline: (§2)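 Activity is given as area under the curve and as Z-AUC, mean-centred within each cell line. It comes from 11-point dose curves normalized to DMSO and empty wells. CellTiter-Glo luminescence was read after 48 hr drug exposure of 500 cells/well.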
# [5] = BET inhibitor-based combinations targeting novel dependencies in MECOM-rearranged (r) AML: HNT-34 cell line (AID 2202234); note: nearly all actives have a fitted effect of over 35% in size; note: potency is the fitted concentration of half-maximal effect
# Outline: as §2
# [6] = BET inhibitor-based combinations targeting novel dependencies in MECOM-rearranged (r) AML: UCSD-AML1 cell line (AID 2202235); note: nearly all actives have a fitted effect of over 40% in size; note: potency is the fitted concentration of half-maximal effect
# Outline: as §2
# [7] = BET inhibitor-based combinations targeting novel dependencies in MECOM-rearranged (r) AML: AML-191 cell line (AID 2202236; note: nearly all actives have a fitted effect of over 35% in size; note: potency is the fitted concentration of half-maximal effect)
# Outline: as §1
# [8] = BET inhibitor-based combinations targeting novel dependencies in MECOM-rearranged (r) AML: AML-194 cell line (AID 2202237; note: nearly all actives have a fitted effect of over 40% in size; note: potency is the fitted concentration of half-maximal effect)
# Outline: as §1
# [9] = BET inhibitor-based combinations targeting novel dependencies in MECOM-rearranged (r) AML: OCI-AML3 cell line (AID 2202232); details: Potency: OCI-AML3 viability; note: nearly all actives have a fitted effect of over 35% in size; note: potency is the fitted concentration of half-maximal effect
# Outline: as §1
# [10] = molecular target: Retinaldehyde dehydrogenase 3 (Homo sapiens) (UniProt P47895); assay: qHTS for Inhibitors of the Aldehyde Dehydrogenase Family (ALDH1A3) Confirmatory screens (AID 2061311); note: potency is the fitted concentration of half-maximal effect; nearly all actives have a fitted effect of over 60% in size
# [11] = molecular target: Retinaldehyde dehydrogenase 3 (Homo sapiens) (UniProt P47895); assay: qHTS for Inhibitors of the Aldehyde Dehydrogenase Family (ALDH1A3) Primary screen (AID 2061315);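 note: plate controls were DMSO vehicle for no effect and reference inhibitor for full effect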
# [12] = molecular target: Aldehyde dehydrogenase 1A1 (Homo sapiens) (UniProt P00352); assay: qHTS for Inhibitors of the Aldehyde Dehydrogenase Family (ALDH1A1) Confirmatory screens (AID 2061316); note: potency is the fitted concentration of half-maximal effect; nearly all actives have a fitted effect of over 65% in size
# [13] = molecular target: Retinal dehydrogenase 2 (Homo sapiens) (UniProt O94788); assay: qHTS for Inhibitors of the Aldehyde Dehydrogenase Family (ALDH1A2) Confirmation screens (AID 2061314); note: potency is the fitted concentration of half-maximal effect; nearly all actives have a fitted effect of over 65% in size
compound,measurement,setting,value
C=CC(=O)Nc1cccc(Nc2nc(Nc3ccc(NC4CN(CCF)C4)cc3OC)ncc2C(F)(F)F)c1,Potency,[1],7.57 µM (active)
same,Potency,[2],inactive
same,Potency,[3],18.6 µM (active)
same,Potency,[4],2.63 µM (active)
same,Potency,[5],3.32 µM (active)
same,Potency,[6],9.34 µM (active)
same,Potency,[7],13.2 µM (active)
same,Potency,[8],13.2 µM (active)
NC1(c2ccc(-c3nc4ccn5c(=O)[nH]nc5c4cc3-c3ccccc3)cc2)CCC1,activation,[1],26.3% and 14.1% and 3.82%
same,Potency,[2],inactive
same,Potency,[3],20.9 µM (active)
same,Potency,[9],16.6 µM (active)
same,Potency,[4],13.2 µM (active)
same,Potency,[5],7.42 µM (active)
same,Potency,[6],14.8 µM (active)
same,Potency,[7],18.6 µM (active)
same,Potency,[8],18.6 µM (active)
CC1(C)C=CN2C(=O)C3=CCCN3C(=O)[C@@H]2C[C@@]12Nc1ccccc1C2=O,activation,[1],-19.8%
same,Potency,[10],7.83 µM (active)
COc1cc(N2CCC(N)CC2)ccc1Nc1ncc(Cl)c(-c2c[nH]c3ccccc23)n1,Potency,[1],26.9 µM (active)
same,Potency,[2],inactive
same,Potency,[3],18.6 µM (active)
same,Potency,[9],5.9 µM (active)
same,Potency,[4],0.0661 µM (active)
same,Potency,[5],1.32 µM (active)
same,Potency,[6],1.48 µM (active)
same,Potency,[7],8.33 µM (active)
same,Potency,[8],10.5 µM (active)
O=C1OCc2cc3cccc(O[C@@H]4O[C@H](CO)[C@@H](O)[C@H](O)[C@H]4O)c3c(O)c21,activation,[1],-11.5%
same,Potency,[10],13.9 µM (active)
N#Cc1cccc(-c2c[nH]c3ncnc(N4CCOCC4)c23)c1,activation,[1],-5.36%
same,Potency,[2],inactive
same,Potency,[11],inactive
same,Potency,[6],inactive
same,Potency,[7],18.6 µM (active)
same,Potency,[8],inactive
COc1ccccc1C(=O)Nc1cc2c(cc1N1CCCC1)n(C)c(=O)n2C,activation,[1],-44.7%
same,Potency,[2],inactive
same,Potency,[4],16.6 µM (active)
same,Potency,[5],26.3 µM (active)
COc1c(Cl)cc2c([nH]c3cnccc32)c1NC(=O)c1cccnc1C,activation,[1],16.3%
same,Potency,[2],inactive
same,Potency,[11],inactive
same,Potency,[7],20.9 µM (active)
same,Potency,[8],23.5 µM (active)
CCCS(=O)c1ccc2nc(NC(=O)OC)[nH]c2c1 (stereo not drawn),activation,[1],-21.8% and -4.96%
same,Potency,[2],inactive
same,Potency,[9],26.3 µM (active)
same,Potency,[4],23.5 µM (active)
same,Potency,[5],13.2 µM (active)
same,Potency,[7],8.33 µM (active)
same,Potency,[8],11.8 µM (active)
NC1CCC(N[C@@H]2C[C@H]2c2ccccc2)CC1 (stereo partly drawn),activation,[1],3.67% and 27.6%
same,Potency,[2],inactive
same,Potency,[11],inactive
same,Potency,[6],0.0019 µM (active)
same,Potency,[7],inactive
same,Potency,[8],inactive
Cc1cc2c(N3CCCC3)nc(N3CCCC3)nc2n1C,activation,[1],-16.7%
same,Potency,[10],14.2 µM (active)
same,Potency,[11],inactive
same,Potency,[12],11.3 µM (active)
Cc1ccc([N+](=O)[O-])cc1S(=O)(=O)N(C)/N=C/c1cnc2ccc(Br)cn12,Potency,[1],0.213 µM (active)
same,Potency,[2],inactive
same,Potency,[3],0.166 µM (active)
same,Potency,[9],0.235 µM (active)
same,Potency,[4],0.0417 µM (active)
same,Potency,[5],0.166 µM (active)
same,Potency,[6],0.166 µM (active)
same,Potency,[7],0.166 µM (active)
same,Potency,[8],0.186 µM (active)
O=c1[nH]nc(OCCCc2ccc(Cl)cc2)c(NCc2cccnc2)c1Br,activation,[1],-4.06% and -19.1%
same,Potency,[2],inactive
same,Potency,[11],inactive
same,Potency,[8],20.9 µM (active)
O=C(/C=C/C=C/c1ccc2c(c1)OCO2)N1CCCCC1,activation,[1],-7.63%
same,Potency,[2],inactive
same,viability,[3],96.4%
same,Potency,[5],inactive
same,Potency,[6],inactive
same,Potency,[7],inactive
same,Potency,[8],inactive
COc1cc(N2CCN(C)CC2)ccc1Nc1nccc(-c2cn(C)c3cnccc23)n1,Potency,[1],26.9 µM (active)
same,Potency,[2],inactive
same,Potency,[3],20.9 µM (active)
same,Potency,[4],0.372 µM (active)
same,Potency,[5],13.2 µM (active)
same,Potency,[6],6.61 µM (active)
same,Potency,[7],13.2 µM (active)
same,Potency,[8],14.8 µM (active)
CCCCOc1ccc(C(=O)Nc2ccc(F)cc2F)cc1,activation,[1],-9.74% and -2.39%
same,Potency,[2],inactive
same,viability,[3],103%
same,Potency,[9],inactive
same,Potency,[5],inactive
same,Potency,[6],inactive
same,Potency,[7],inactive
same,Potency,[8],inactive
N#C/C(=C\c1ccc(O)c(O)c1)C(=O)NCCCNC(=O)/C(C#N)=C/c1ccc(O)c(O)c1,activation,[1],-33.4%
same,Potency,[10],2.83 µM (active)
CNC(=O)c1c(F)cccc1Nc1nc(Nc2cc3c(cc2OC)CCN3C(=O)CN(C)C)nc2[nH]ccc12,activation,[1],42.7%
same,Potency,[2],inactive
same,Potency,[9],9.34 µM (active)
same,Potency,[4],7.42 µM (active)
same,Potency,[5],6.61 µM (active)
same,Potency,[6],8.33 µM (active)
same,Potency,[7],8.33 µM (active)
same,Potency,[8],7.42 µM (active)
CN(C)Cc1c(C(=O)NCCOc2ccc(C(=O)NO)cc2)oc2ccccc12,Potency,[1],21.7 µM (active)
same,Potency,[2],inactive
same,Potency,[3],0.662 µM (active)
same,Potency,[9],0.59 µM (active)
same,Potency,[4],0.263 µM (active)
same,Potency,[5],0.934 µM (active)
same,Potency,[6],0.662 µM (active)
same,Potency,[7],0.742 µM (active)
same,Potency,[8],0.934 µM (active)
COc1cc(O)c2c(c1)/C=C/C[C@H](O)[C@H](O)C(=O)/C=C\C[C@H](C)OC2=O,Potency,[1],10.7 µM (active)
same,Potency,[10],5.04 µM (active)
same,Potency,[13],5.04 µM (active)
C=CC(=O)Nc1cccc(Oc2nc(Nc3ccc(N4CCN(C)CC4)cc3OC)ncc2Cl)c1,Potency,[1],19.3 µM (active) and 30.1 µM (active)
same,Potency,[2],inactive
same,Potency,[3],20.9 µM (active)
same,Potency,[9],10.5 µM (active)
same,Potency,[4],4.68 µM (active)
same,Potency,[5],9.34 µM (active)
same,Potency,[7],14.8 µM (active)
same,Potency,[8],16.6 µM (active)
